{"source": "the OligoGym collection", "data": [{"target": "TPPP3", "assay": "pooled miR-30 sensor sort-seq; sequence = guide strand", "conditions": "shRNA", "values": [{"sequence": "TTGCAGTCCTTGCACAGCTTGG", "sensor-assay potency score (higher = more potent)": -0.971}, {"sequence": "TCGTCCAGGATGTCCTGCCGTC", "sensor-assay potency score (higher = more potent)": -0.707}, {"sequence": "TTGACTTTGGAGAAGACGATGT", "sensor-assay potency score (higher = more potent)": -0.378}]}, {"target": "TPRX1", "assay": "pooled miR-30 sensor sort-seq; sequence = guide strand", "conditions": "shRNA", "values": [{"sequence": "TAGAGTCATCCCCTTCTTGGTA", "sensor-assay potency score (higher = more potent)": -0.907}, {"sequence": "TGAACCACACCTGCAGCTGTTG", "sensor-assay potency score (higher = more potent)": -0.826}, {"sequence": "TCGGGCTTGGGATCTGAGCTGG", "sensor-assay potency score (higher = more potent)": -0.605}, {"sequence": "TTTCATTCACAGAGCCACCCTC", "sensor-assay potency score (higher = more potent)": -0.302}, {"sequence": "TAGGGGTAGGAGCAGCTCTGTG", "sensor-assay potency score (higher = more potent)": -1.84}, {"sequence": "TTGAACCACACCTGCAGCTGTT", "sensor-assay potency score (higher = more potent)": -0.741}, {"sequence": "TGAAGTGAGGGAATAACTGGGT", "sensor-assay potency score (higher = more potent)": 0.243}, {"sequence": "TTCTTGGTACTGAGAGGTCATG", "sensor-assay potency score (higher = more potent)": -1.73}, {"sequence": "TTCATTCACAGAGCCACCCTCC", "sensor-assay potency score (higher = more potent)": -0.83}, {"sequence": "TTGGAGCTGGGACTGAGCCTGA", "sensor-assay potency score (higher = more potent)": -0.894}, {"sequence": "TTGCCCATAGAGTCATCCCCTT", "sensor-assay potency score (higher = more potent)": -0.764}, {"sequence": "TGGTGGAGGCTGCAGATCGTGG", "sensor-assay potency score (higher = more potent)": -1.98}]}, {"target": "TRAFD1", "assay": "pooled miR-30 sensor sort-seq; sequence = guide strand", "conditions": "shRNA", "values": [{"sequence": "TTCCTGCTTAGTATCATCCAGG", "sensor-assay potency score (higher = more potent)": -0.814}, {"sequence": "TAACTGGTTACTTGCAGCCTGT", "sensor-assay potency score (higher = more potent)": -0.902}, {"sequence": "TTCTATTGTGGAAAACATCTGA", "sensor-assay potency score (higher = more potent)": 0.311}, {"sequence": "TTTATGTCACTGAGAGACCTGG", "sensor-assay potency score (higher = more potent)": -0.674}, {"sequence": "TTTGCCTTTGCAGTTCTGCTGC", "sensor-assay potency score (higher = more potent)": 0.136}, {"sequence": "TTGCACTCTCTTCACCACCCTC", "sensor-assay potency score (higher = more potent)": -0.942}, {"sequence": "TTGCAGTTGTCACACAGTCGAG", "sensor-assay potency score (higher = more potent)": -1.47}, {"sequence": "TTATTCTGAATTGAAACCTGGG", "sensor-assay potency score (higher = more potent)": 0.55}, {"sequence": "TTCTTCAAACAGATTATTCTGA", "sensor-assay potency score (higher = more potent)": 0.585}, {"sequence": "TGCAGTTGTCACACAGTCGAGT", "sensor-assay potency score (higher = more potent)": -0.879}, {"sequence": "TTGGTTGGTAGTTCTATTGTGG", "sensor-assay potency score (higher = more potent)": -0.193}]}, {"target": "TRAPPC2L", "assay": "pooled miR-30 sensor sort-seq; sequence = guide strand", "conditions": "shRNA", "values": [{"sequence": "TATACCTTGTAGTCCTCCGTGG", "sensor-assay potency score (higher = more potent)": 0.16}, {"sequence": "TTCGTTGTCTCGAAGGGCTGTG", "sensor-assay potency score (higher = more potent)": 0.76}, {"sequence": "TTGAGAGAACATGCACAGCTGC", "sensor-assay potency score (higher = more potent)": -0.482}, {"sequence": "TTCAGCTCGTTCTCCGTAGGGG", "sensor-assay potency score (higher = more potent)": 0.103}, {"sequence": "TTGCACATCACGTCTGTGTAGG", "sensor-assay potency score (higher = more potent)": 0.239}, {"sequence": "TTGGAGTTGGTGACGTAGCCGT", "sensor-assay potency score (higher = more potent)": -0.459}, {"sequence": "TTTCGTTGTCTCGAAGGGCTGT", "sensor-assay potency score (higher = more potent)": 0.949}, {"sequence": "TACCTTGTAGTCCTCCGTGGGG", "sensor-assay potency score (higher = more potent)": -0.92}, {"sequence": "TTGTGTAGCTTCCGGAACATGC", "sensor-assay potency score (higher = more potent)": -0.801}, {"sequence": "TGTGTAGGAGTTGTGTAGCTTC", "sensor-assay potency score (higher = more potent)": 0.492}, {"sequence": "TAGTTGAGAGAACATGCACAGC", "sensor-assay potency score (higher = more potent)": -1.15}, {"sequence": "TGTAGCTTCCGGAACATGCTGC", "sensor-assay potency score (higher = more potent)": 0.0954}]}]}
